Assay results: PubChem BioAssay AID740 (SRMLSC, 2007)
About 65 (0.07%) of roughly 96,000 compounds were called active. Cut-off read from the data, not from the text of the source: active = inhibition above about 25%; inactive = the rest. Many of the other results were omitted from the sample, so actives are more common in it than they were.

Test: unspecified inhibition readout at 50 µM (AID 740)
Settings: unspecified screen; active compounds read high

Structure (SMILES)	inhibition
Cc1ccc2nc(SCC(=O)Nc3c(C)n(C)n(-c4ccccc4)c3=O)[nH]c2c1	inactive
Cc1cc(NC(=O)CSc2nnc(CNc3ccc(F)cc3)n2C2CCCCC2)no1	26.7% (active)
Oc1ccc2oc3c(c2c1)CCCC3	inactive
COc1ccc(C(=O)C(CN2CCOCC2)c2ccccc2)cc1 (stereo not given)	41.7% (active)
CC(=O)Nc1cccc(C(=O)Nc2ccccc2C(=O)O)c1	0.32% (inactive)
Cc1cc(=O)n2c(-c3ccccc3C)n[nH]c2n1	0.44% (inactive)
Cc1nc2ccccc2c(=O)n1C1CCCCCC1	1.75% (inactive)
CSc1nnnn1-c1ccc(C(=O)OCC(=O)N2CCOCC2)cc1	inactive
O=C(CSc1nnc(Cc2ccccc2)n1Cc1ccco1)NC1CCCC1	4.05% (inactive)
COCc1cc(=O)n2c(-c3ccccc3OC)n[nH]c2n1	inactive
CN(C)c1cccc(C(=O)Nc2ccc3nc4n(c(=O)c3c2)CCCCC4)c1	26.5% (active)
COCCn1c(-c2cccs2)nc2c(c(=O)c3ccccc3n2C)c1=O	12.7% (inactive)
OC(CN1CCOCC1)Cn1c(-c2cccc(Cl)c2)nc2ccccc21 (stereo not given)	1.12% (inactive)
O=C1CC(C(=O)Nc2ccccc2)C2(CCCC2)O1 (stereo not given)	inactive
O=C(CN1CCN(C2CCCCC2)CC1)NCCC1=CCCCC1	inactive
Cc1ccc(C2NC(=O)NC3=C2CCc2ccccc23)cc1 (stereo not given)	85.8% (active)
O=C(c1ccc(F)cc1)C(CN1CCOCC1)c1ccccc1 (stereo not given)	inactive
O=S(=O)(c1ccccc1)N1C2CCC1CC(O)(c1cccnc1)C2 (stereo not given)	0.08% (inactive)
COc1ccc(C(=O)C(CN2CCCC2)c2ccccc2)cc1 (stereo not given)	8.35% (inactive)
COc1cccc(C2=NOC(C(=O)Nc3cc(C)nn3-c3ccccc3)C2)c1OC (stereo not given)	inactive
CC(=O)Nc1ccc(Nc2ncnc3c2cnn3-c2cccc(C)c2)cc1	0.1% (inactive)
O=C(O)c1cc2nc(-c3ccc(F)cc3)cc(C(F)(F)F)n2n1	1.93% (inactive)
CCC(=O)N1CCN(c2ccccc2NC(=O)COc2ccccc2Cl)CC1	inactive
COc1ccc(OC)c(-n2c(SCC(=O)NCc3ccco3)nnc2-c2c[nH]c3ccccc23)c1	0.83% (inactive)
O=C(c1cnn2c(C(F)(F)F)cc(-c3ccccc3)nc12)N1CCOCC1	37.1% (active)

Structure (SMILES)	inhibition
C=CCSc1nnc(-c2ccc(Cl)cc2Cl)o1	37.9% (active)
CCc1nnc(NC(=O)CSc2nnc(CNc3ccc(F)cc3)n2C2CCCCC2)s1	inactive
CCn1cc(C(=O)O)c(=O)c2cc(F)c(N3CCN(C(=O)Nc4ccccc4)CC3)cc21	1.47% (inactive)
O=C(c1cc(-c2ccc(Cl)cc2)n(-c2ccc(Cl)cc2)n1)N1CCOCC1	1.77% (inactive)
O=C(CCS(=O)(=O)c1cccc2nsnc12)NCc1ccccc1Cl	79.1% (active)
O=C1CSC(=S)N1c1cccnc1	inactive
Cc1ccc(NC(=O)C2CCN(S(=O)(=O)c3cccs3)CC2)cc1C	0.17% (inactive)
O=C(Nc1ccccc1-c1ccccc1)c1ccco1	0.36% (inactive)
NS(=O)(=O)c1ccc(CCNC(=O)C2CCCN2C(=O)OCc2ccccc2)cc1 (stereo not given)	0.02% (inactive)
Cc1cc(C(=O)Nc2c(C)n(C)n(-c3ccccc3)c2=O)cs1	28.9% (active)
COc1cc2[nH]c(=O)n(CCC(=O)NC3CCCC3)c(=O)c2cc1OC	0.82% (inactive)
Cc1cc(C(=O)CSc2nnnn2-c2ccc(Cl)cc2)c(C)n1CC1CCCO1 (stereo not given)	0.29% (inactive)
Cc1ccc(S(=O)(=O)CC(N)=O)cc1	0.12% (inactive)
O=C(NCc1ccco1)c1cc(S(=O)(=O)N2CCOCC2)ccc1Cl	0.08% (inactive)
CC(C)CC(c1nnnn1C(C)(C)C)N1CCN(C2CCCC2)CC1 (stereo not given)	0.26% (inactive)
NC(=O)c1c(NC(=O)CSc2nnc(Cc3ccccc3)n2Cc2ccco2)sc2c1CCC2	27% (active)
Cc1ccc(NC(=O)NCCCN2CCCC2=O)cc1	1.44% (inactive)
CCOC(=O)/C=C1\SCC(=O)N1CC(=O)NC(C)C	0.15% (inactive)
Clc1ccc(Nc2ncnc3c2cnn3-c2ccccc2)cc1	inactive
COCCn1c(SCC(=O)Nc2cc(C)cc(C)c2)nnc1C(C)C	1.46% (inactive)
O=C(COc1ccccc1)Nc1ccc(-c2nnc(-c3ccco3)o2)cc1	inactive
Cc1ccccc1NC(=O)c1ccc(NC(=O)c2ccco2)cc1	inactive
Cc1nc2scc(-c3ccccc3)c2c(=O)n1/N=C/c1ccco1	inactive
Cc1nc2nc(-c3ccccc3)[nH]n2c(=O)c1Cc1ccccc1	62% (active)
Nc1nc(Nc2cccc(C(F)(F)F)c2)nc(C(F)(F)F)n1	inactive

Structure (SMILES)	inhibition
COc1ccc(S(=O)(=O)Nc2cc(C)c(O)cc2C(C)C)cc1	inactive
CC(C)(C)OC(=O)NCCc1nnc(SCc2ccc(Cl)cc2)o1	26.6% (active)
CC(c1ccco1)N(C(=O)COc1ccccc1[N+](=O)[O-])c1ccccn1 (stereo not given)	0.73% (inactive)
CCS(=O)(=O)Nc1ccc(-c2ccc(NS(=O)(=O)CC)c(OC)c2)cc1OC	0.7% (inactive)
CCS(=O)(=O)Nc1cc(-c2nc3cccnc3s2)ccc1C	0.46% (inactive)
Cc1ccc(NC(=O)C2=C(O)c3ccccc3N(C)S2(=O)=O)cc1	inactive
COc1c(N2CCN(C(=S)Nc3ccc(F)cc3)C(C)C2)c(F)cc2c(=O)c(C(=O)O)cn(C3CC3)c12 (stereo not given)	0.59% (inactive)
CC(NC(=O)c1ccc(F)cc1)c1ccccc1 (stereo not given)	1.4% (inactive)
CN1c2ccsc2C(O)=C(C(=S)Nc2ccccc2)S1(=O)=O	64.3% (active)
COc1cc(C(=O)N2CCC(c3nc(-c4cccnc4)no3)CC2)cc(OC)c1OC	inactive
CCOC(=O)/C=C1\SCC(=O)N1CC(=O)NC1CCCCC1	0.43% (inactive)
Cc1sc2nc3ccc(NCc4ccco4)nn3c(=O)c2c1C	3.95% (inactive)
Nc1nc(-c2ccco2)nn1C(=O)c1ccc(Cl)cc1	0.07% (inactive)
O=C1NCCCc2c1oc1cc(Br)c(O)c(Br)c21	4.63% (inactive)
COc1ccc(NS(=O)(=O)c2ccc(OC)c(N(C)S(=O)(=O)c3ccc(Cl)cc3)c2)cc1	25.8% (active)
CCOc1ccc(NCc2nnc(SCC(=O)Nc3cc(C)on3)n2-c2ccc(OC)cc2)cc1	inactive
C=CCSc1nnc(-c2cccnc2)o1	33.1% (active)
Cc1cc(C)n(CC(O)Cn2c(C)c(C)c3ccccc32)n1 (stereo not given)	0.73% (inactive)
CC(c1ccco1)N(C(=O)COc1ccc(Cl)cc1)c1ccccn1 (stereo not given)	32.6% (active)
O=C1NCCCc2c1oc1ccc(O)cc21	38.5% (active)
COc1ccc(OC)c(-n2c(SCC(=O)Nc3cc(C)on3)nnc2-c2c[nH]c3ccccc23)c1	25.7% (active)
Nc1nc(SCc2ccccc2)[nH]c(=O)c1-c1ccccc1	inactive
CCC1CCCCN1C(=O)Nc1cccc(NC(=O)N2CCCCC2CC)c1 (stereo not given)	31.9% (active)
CC(c1ccco1)N(C(=O)COc1ccc(Cl)cc1Cl)c1ccccn1 (stereo not given)	39.3% (active)
CC1CCN(c2ccc(C(=O)NCc3cccs3)cn2)CC1	inactive

Structure (SMILES)	inhibition
O=c1c2ccccc2nc2c3ccccc3c(NCc3ccco3)nn12	0.85% (inactive)
Cc1cc(C)c(C(=O)/C=C/c2ccc(C(C)C)cc2)c(=O)[nH]1	1.62% (inactive)
COc1cccc(CNC(=O)CCS(=O)(=O)c2cccc3nsnc23)c1	0.1% (inactive)
O=C(CN1CCN(c2ncccn2)CC1)NCCC1=CCCCC1	50.1% (active)
NC(=O)c1c(NC(=O)CSc2nnc(-c3ccco3)n2-c2ccccc2)sc2c1CCC2	inactive
Cc1c(NC(=O)c2c(F)c(F)c(F)c(F)c2F)c(=O)n(-c2ccccc2)n1C	0.88% (inactive)
O=C(CN(Cc1ccco1)C(=O)c1cc(=O)[nH]c2ccccc12)Nc1ccccc1Br	0.68% (inactive)
CC(=O)Nc1cc(-c2nn(C)c(=O)c3ccccc23)ccc1N1CCCCC1	inactive
CC(=O)N=C1SC2CS(=O)(=O)CC2N1c1c(Cl)cccc1Cl (stereo not given)	0.54% (inactive)
O=C(CSc1ccc2nnc(-c3ccccc3)n2n1)NCc1ccco1	3.91% (inactive)
Cc1ccc2nc(NC(=O)C3CCN(S(=O)(=O)c4cccs4)CC3)sc2c1	2.46% (inactive)
CNC(=O)c1ccc(Oc2ccc(C(=O)NC)cc2)cc1	0.48% (inactive)
O=C(COc1ccc(Cl)cc1Cl)N1CCN(C/C=C/c2ccccc2)CC1	1.2% (inactive)
O=c1[nH]c2cccnc2n1Cc1ccco1	1.89% (inactive)
COc1ccc(Br)cc1C(=O)Nc1ccc(N2CCN(S(C)(=O)=O)CC2)cc1	0.77% (inactive)
COc1ccccc1Cn1c(=O)c2ccccc2n2c(Sc3ncnc4sccc34)nnc12	65.1% (active)
Cc1c(NS(=O)(=O)c2ccc3c(c2)OCCO3)cccc1-c1nc2cccnc2s1	inactive
CCN1CCN(CC(O)COc2ccc(C(C)=O)cc2)CC1 (stereo not given)	0.4% (inactive)
CCC(CC)c1nnc(NC(=O)CN2C(=O)C3C4C=CC(C4)C3C2=O)s1 (stereo not given)	inactive
CCOC(=O)CSc1nnc(C2CCCCC2)n1C	inactive
Clc1cccc(CSc2nnc([C@@H]3CCCN3)o2)c1	inactive
NC(=S)NNc1cccc(Cl)c1	inactive
COCCNC(=O)C(c1ccccc1C)N(CCOC)C(=O)Cn1nnc2ccccc21 (stereo not given)	1.03% (inactive)
COC(=O)c1nc(-c2ccc(C)cc2)oc1N(C)C	inactive
O=C(c1cnn2c(C(F)(F)F)cc(-c3ccc(Br)cc3)nc12)N1CCOCC1	1.01% (inactive)
